# Measurements reported in paper PMC11006913.
# Residue numbers refer to the chain shown, from its start.
# How the values were obtained:
# Assay in all cases: PBM; 200 nM protein, PBS
# Conditions in all cases: dsDNA, one strand shown
# SIX6 [1] = target: T1, SIX6 (Homo sapiens, UniProt O95475 114-200, L167I)
# T1 sequence: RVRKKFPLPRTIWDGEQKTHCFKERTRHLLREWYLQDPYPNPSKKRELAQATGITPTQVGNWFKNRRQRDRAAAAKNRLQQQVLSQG
# SIX6 [2] = target: T2, SIX6 (Homo sapiens, UniProt O95475 114-200, L143V)
# T2 sequence: T1 sequence with L30V, I54L
# SIX6 [3] = target: T3, SIX6 (Homo sapiens, UniProt O95475 114-200, H141N)
# T3 sequence: T1 sequence with H28N, I54L
# SIX6 [4] = target: T4, SIX6 (Homo sapiens, UniProt O95475 114-200, T165P)
# T4 sequence: T1 sequence with T52P, I54L
# SIX6 [5] = target: T5, SIX6 (Homo sapiens, UniProt O95475 114-200, L167M)
# T5 sequence: T1 sequence with I54M
# SIX6 [6] = target: T6, SIX6 (Homo sapiens, UniProt O95475 114-200, L143M)
# T6 sequence: T1 sequence with L30M, I54L
# SIX6 [7] = target: T7, SIX6 (Homo sapiens, UniProt O95475 114-200, L143I)
# T7 sequence: T1 sequence with L30I, I54L
# SIX6 [8] = target: T8, SIX6 (Homo sapiens, UniProt O95475 114-200, T165G)
# T8 sequence: T1 sequence with T52G, I54L
# SIX6 [9] = target: T9, SIX6 (Homo sapiens, UniProt O95475 114-200, T139Q)
# T9 sequence: T1 sequence with T26Q, I54L
# SIX6 [10] = target: T10, SIX6 (Homo sapiens, UniProt O95475 114-200, T165A)
# T10 sequence: T1 sequence with T52A, I54L
# SIX6 [11] = target: T11, SIX6 (Homo sapiens, UniProt O95475 114-200, L167V)
# T11 sequence: T1 sequence with I54V
# SIX6 [12] = target: T12, SIX6 (Homo sapiens, UniProt O95475 114-200)
# T12 sequence: T1 sequence with I54L
# SIX6 [13] = target: T13, SIX6 (Homo sapiens, UniProt O95475 114-200, T165I)
# T13 sequence: T1 sequence with T52I, I54L
Sequence,binding signal (SIX6 [1]),binding signal (SIX6 [2]),binding signal (SIX6 [3]),binding signal (SIX6 [4]),binding signal (SIX6 [5]),binding signal (SIX6 [6]),binding signal (SIX6 [7]),binding signal (SIX6 [8]),binding signal (SIX6 [9]),binding signal (SIX6 [10]),binding signal (SIX6 [11]),binding signal (SIX6 [12]),binding signal (SIX6 [13])
CGGGGACC,"8.99 upbm affinity estimate (log intensity, higher = more binding, comparable within an allelic series)","8.83 upbm affinity estimate (log intensity, higher = more binding, comparable within an allelic series)","8.99 upbm affinity estimate (log intensity, higher = more binding, comparable within an allelic series)","8.96 upbm affinity estimate (log intensity, higher = more binding, comparable within an allelic series)","8.97 upbm affinity estimate (log intensity, higher = more binding, comparable within an allelic series)","8.88 upbm affinity estimate (log intensity, higher = more binding, comparable within an allelic series)","8.86 upbm affinity estimate (log intensity, higher = more binding, comparable within an allelic series)","8.9 upbm affinity estimate (log intensity, higher = more binding, comparable within an allelic series)","8.95 upbm affinity estimate (log intensity, higher = more binding, comparable within an allelic series)","8.92 upbm affinity estimate (log intensity, higher = more binding, comparable within an allelic series)","8.99 upbm affinity estimate (log intensity, higher = more binding, comparable within an allelic series)","8.89 upbm affinity estimate (log intensity, higher = more binding, comparable within an allelic series)","8.91 upbm affinity estimate (log intensity, higher = more binding, comparable within an allelic series)"
GATACACC,"11.1 upbm affinity estimate (log intensity, higher = more binding, comparable within an allelic series)","10.4 upbm affinity estimate (log intensity, higher = more binding, comparable within an allelic series)","11.1 upbm affinity estimate (log intensity, higher = more binding, comparable within an allelic series)","9.65 upbm affinity estimate (log intensity, higher = more binding, comparable within an allelic series)","10.7 upbm affinity estimate (log intensity, higher = more binding, comparable within an allelic series)","10.9 upbm affinity estimate (log intensity, higher = more binding, comparable within an allelic series)","10.4 upbm affinity estimate (log intensity, higher = more binding, comparable within an allelic series)","11.2 upbm affinity estimate (log intensity, higher = more binding, comparable within an allelic series)","11.2 upbm affinity estimate (log intensity, higher = more binding, comparable within an allelic series)","11.1 upbm affinity estimate (log intensity, higher = more binding, comparable within an allelic series)","10.9 upbm affinity estimate (log intensity, higher = more binding, comparable within an allelic series)","11.1 upbm affinity estimate (log intensity, higher = more binding, comparable within an allelic series)","10.9 upbm affinity estimate (log intensity, higher = more binding, comparable within an allelic series)"
GGTATCAC,"11.6 upbm affinity estimate (log intensity, higher = more binding, comparable within an allelic series)","10.5 upbm affinity estimate (log intensity, higher = more binding, comparable within an allelic series)","11.6 upbm affinity estimate (log intensity, higher = more binding, comparable within an allelic series)","9.55 upbm affinity estimate (log intensity, higher = more binding, comparable within an allelic series)","10.9 upbm affinity estimate (log intensity, higher = more binding, comparable within an allelic series)","11.2 upbm affinity estimate (log intensity, higher = more binding, comparable within an allelic series)","10.6 upbm affinity estimate (log intensity, higher = more binding, comparable within an allelic series)","11.8 upbm affinity estimate (log intensity, higher = more binding, comparable within an allelic series)","11.6 upbm affinity estimate (log intensity, higher = more binding, comparable within an allelic series)","11.6 upbm affinity estimate (log intensity, higher = more binding, comparable within an allelic series)","11.4 upbm affinity estimate (log intensity, higher = more binding, comparable within an allelic series)","11.3 upbm affinity estimate (log intensity, higher = more binding, comparable within an allelic series)","11.4 upbm affinity estimate (log intensity, higher = more binding, comparable within an allelic series)"
ATATCACA,"11.3 upbm affinity estimate (log intensity, higher = more binding, comparable within an allelic series)","10.3 upbm affinity estimate (log intensity, higher = more binding, comparable within an allelic series)","11.3 upbm affinity estimate (log intensity, higher = more binding, comparable within an allelic series)","9.9 upbm affinity estimate (log intensity, higher = more binding, comparable within an allelic series)","10.7 upbm affinity estimate (log intensity, higher = more binding, comparable within an allelic series)","11 upbm affinity estimate (log intensity, higher = more binding, comparable within an allelic series)","10.4 upbm affinity estimate (log intensity, higher = more binding, comparable within an allelic series)","11.3 upbm affinity estimate (log intensity, higher = more binding, comparable within an allelic series)","11.1 upbm affinity estimate (log intensity, higher = more binding, comparable within an allelic series)","11.2 upbm affinity estimate (log intensity, higher = more binding, comparable within an allelic series)","11.1 upbm affinity estimate (log intensity, higher = more binding, comparable within an allelic series)","11 upbm affinity estimate (log intensity, higher = more binding, comparable within an allelic series)","11 upbm affinity estimate (log intensity, higher = more binding, comparable within an allelic series)"
GCCGCGCA,"8.96 upbm affinity estimate (log intensity, higher = more binding, comparable within an allelic series)","8.97 upbm affinity estimate (log intensity, higher = more binding, comparable within an allelic series)","8.91 upbm affinity estimate (log intensity, higher = more binding, comparable within an allelic series)","8.97 upbm affinity estimate (log intensity, higher = more binding, comparable within an allelic series)","8.9 upbm affinity estimate (log intensity, higher = more binding, comparable within an allelic series)","8.97 upbm affinity estimate (log intensity, higher = more binding, comparable within an allelic series)","8.96 upbm affinity estimate (log intensity, higher = more binding, comparable within an allelic series)","8.81 upbm affinity estimate (log intensity, higher = more binding, comparable within an allelic series)","8.99 upbm affinity estimate (log intensity, higher = more binding, comparable within an allelic series)","8.86 upbm affinity estimate (log intensity, higher = more binding, comparable within an allelic series)","8.86 upbm affinity estimate (log intensity, higher = more binding, comparable within an allelic series)","8.91 upbm affinity estimate (log intensity, higher = more binding, comparable within an allelic series)","8.89 upbm affinity estimate (log intensity, higher = more binding, comparable within an allelic series)"
ATGGTATC,"11 upbm affinity estimate (log intensity, higher = more binding, comparable within an allelic series)","10.3 upbm affinity estimate (log intensity, higher = more binding, comparable within an allelic series)","11 upbm affinity estimate (log intensity, higher = more binding, comparable within an allelic series)","9.62 upbm affinity estimate (log intensity, higher = more binding, comparable within an allelic series)","10.6 upbm affinity estimate (log intensity, higher = more binding, comparable within an allelic series)","10.7 upbm affinity estimate (log intensity, higher = more binding, comparable within an allelic series)","10.4 upbm affinity estimate (log intensity, higher = more binding, comparable within an allelic series)","11.1 upbm affinity estimate (log intensity, higher = more binding, comparable within an allelic series)","11.2 upbm affinity estimate (log intensity, higher = more binding, comparable within an allelic series)","10.9 upbm affinity estimate (log intensity, higher = more binding, comparable within an allelic series)","10.8 upbm affinity estimate (log intensity, higher = more binding, comparable within an allelic series)","10.9 upbm affinity estimate (log intensity, higher = more binding, comparable within an allelic series)","10.8 upbm affinity estimate (log intensity, higher = more binding, comparable within an allelic series)"
